Test results as given in PubChem BioAssay (Tox21).
Records with an inconclusive call do not appear. Entries that show only a call come without a potency. Active and inactive are the calls of the source. Calls come from the whole dose curve; as a rule, active = well fitted cell-killing curve with a large enough effect in the repeat runs; inconclusive = weak or mixed curves; inactive = flat fitted curve, though single readings scatter.

assay: qHTS RealTime-Glo MT Cell Viability Assay in HepG2 cells - 16 hour (AID 1224885); settings: RealTime-Glo luminescence; series mostly up to 76.8 µM; note: nearly all actives have a fitted effect of over 50% in size
Excerpt: U.S. Tox21 Program National Center for Advancing Translational Sciences [NCATS] NIH Chemical Genomics Center [NCGC] U.S. Environmental Protection Agency [EPA] National Institutes of Environmental Health Sciences [NIEHS] National Toxicology Program [NTP] U.S. Food and Drug Administration [FDA] Tox21 Assay Overview: Measure of cell viability is critical in the cell-base assay. Analysis of cell viability is necessary for the characterization of cell responses to cytotoxic drugs and environmental stress. A RealTime-Glo MT Cell Viability Assay to monitor cell viability in real time of continues cell culture during 40 hours of compound treatment was used to screen Tox21 10K library compounds in HepG2 cells. The RealTime-Glo MT Cell Viability Assay is a nonlytic, homogeneous, bioluminescent method to measure cell viability in real time using a simple, plate-based method. The assay involves adding NanoLuc luciferase and a cell-permeant prosubstrate to cells in culture. Viable cells reduce the proprietary prosubstrate to generate a substrate for NanoLuc luciferase. This substrate diffuses from cells into the surrounding culture medium, where it is rapidly used by the NanoLuc Enzyme to produce a luminescent signal. The signal correlates with the number of viable cells, making the assay well suited for cytotoxicity studies.
Tox21 Assay Protocol Summary: The mixture of HepG2 cell suspension and reagents were dispensed at 600cells/6 ul/well in 1536-well tissue culture treated black solid bottom plates using a Multidrop dispenser. After the assay plates were incubated at a 37 C/5% CO2 incubator for 5 hours, 23 nL of compounds dissolved in DMSO, positive and negative controls was transferred to the assay plate by a pintool work station. The plates were incubated at 37 C for 40 hours. The luminescence intensity were measured at 0h, 8h, 16h, 24h, 32h and 40h time points using ViewLux plate reader during compound treatment.

Compound | Potency
COc1ccc(C(=O)N2CCCC2=O)cc1 | inactive
ClC(Br)Br | inactive
CC(=O)Nc1cc([As](=O)(O)O)ccc1O | inactive
CCOC(=O)C1(c2ccccc2)CCN(CCc2ccc(N)cc2)CC1 | inactive
CC(CC(C#N)(c1ccccc1)c1ccccc1)N(C)C (stereo not given) | inactive
CCCCc1ccc(O)cc1 | inactive
ClC(Cl)Br | inactive
CS(=O)(=O)c1cc(C(F)(F)F)ccc1C(=O)c1cnoc1C1CC1 | inactive
CNC(=O)Oc1ccccc1C1OCCO1 | inactive
N#Cc1c(Cl)cccc1Cl | inactive
CCS(=O)(=O)CCSP(=O)(OC)OC | inactive
COc1ccc2c(c1OC)CN1CCc3cc4c(cc3C1C2)OCO4 (stereo not given) | inactive
CCCCCCBr | inactive
CCOP(=S)(OCC)Oc1ncn(-c2ccccc2)n1 | inactive
COc1cccc2c1cc([N+](=O)[O-])c1c(C(=O)O)cc3c(c12)OCO3 | inactive
Cc1cc(C)c(C(=O)P(=O)(C(=O)c2c(C)cc(C)cc2C)c2ccccc2)c(C)c1 | inactive
CN/C(=N\[N+](=O)[O-])NCC1CCOC1 (stereo not given) | inactive
CCC(Cl)[N+](=O)[O-] (stereo not given) | inactive
CCc1cc2c(s1)-n1c(C)nnc1CN=C2c1ccccc1Cl | inactive
CSc1ccc(C(=O)C(C)(C)N2CCOCC2)cc1 | inactive

Compound | Potency
CSc1nc(N=[N+]=[N-])nc(NC(C)C)n1 | inactive
Cc1ncsc1CCCl | inactive
ClCCOCOCCCl | inactive
OCCBr | inactive
C(CCOCC1CO1)COCC1CO1 (stereo not given) | inactive
C=CC1CC=CCC1 (stereo not given) | inactive
CNC(=O)Oc1ccc(N(C)C)c(C)c1 | inactive
ClC(Cl)C(Cl)Cl | inactive
COC(=O)COc1ccc(Cl)cc1Cl | inactive
N#CCNCC#N | inactive
CC(=O)CC(c1ccc(Cl)cc1)c1c(O)c2ccccc2oc1=O (stereo not given) | inactive
CCCCOC(=O)c1ccccc1N | inactive
CC(C1CC1)C(O)(Cn1cncn1)c1ccc(Cl)cc1 (stereo not given) | inactive
CCCSP(=O)(OCC)Oc1ccc(Br)cc1Cl (stereo not given) | inactive
N#CCCC#N | inactive
CCOP(=S)(OCC)Oc1cc(-c2ccccc2)on1 | inactive
Cc1coc2c1CCC(C)C2 (stereo not given) | inactive
COC(C)(C)C | inactive
CCCSP(=S)(OCC)Oc1ccc(Cl)cc1Cl (stereo not given) | inactive
Nc1cc2c3c(c1)C(c1ccccc1)=N[C@@H](NC(=O)c1cccnc1)C(=O)N3CC2 | inactive
